Experimental data reported in PubChem BioAssay.
Activity calls are given as the source filed them.

molecular target: NADPH oxidase 2 (Homo sapiens) (UniProt P04839); test: NOX2-dependent H2O2 signal modulators, primary screen, NOX inhibitor project, cell-based, HEK293-NOX2, PMA-stimulated, Amplex Red fluorescence (AID 1159); details: 45 min, higher = more signal, called active from +8 up or from −8 down; also: test concentration not given here
Sequence (P04839 whole entry, looked up): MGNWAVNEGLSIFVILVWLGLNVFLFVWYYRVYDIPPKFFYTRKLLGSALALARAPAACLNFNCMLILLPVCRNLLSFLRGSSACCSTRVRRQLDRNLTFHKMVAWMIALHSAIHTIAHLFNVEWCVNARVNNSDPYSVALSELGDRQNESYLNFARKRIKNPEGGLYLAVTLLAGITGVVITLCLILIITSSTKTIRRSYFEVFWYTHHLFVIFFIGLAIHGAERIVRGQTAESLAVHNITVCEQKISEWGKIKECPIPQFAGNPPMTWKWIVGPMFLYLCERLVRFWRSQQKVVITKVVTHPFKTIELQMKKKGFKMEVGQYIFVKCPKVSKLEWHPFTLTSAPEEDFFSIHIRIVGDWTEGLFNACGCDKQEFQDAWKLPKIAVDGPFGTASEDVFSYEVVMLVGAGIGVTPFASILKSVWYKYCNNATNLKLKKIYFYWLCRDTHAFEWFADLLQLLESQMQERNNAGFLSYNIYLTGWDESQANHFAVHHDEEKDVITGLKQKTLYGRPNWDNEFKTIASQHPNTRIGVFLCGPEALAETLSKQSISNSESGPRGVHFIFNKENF

z-score, inactive:
[N-]=[N+]=NCc1ccccc1[C@@H]1OC(c2ccc(OCCCO)cc2)=N[C@]1(CCS(=O)(=O)c1ccccc1)C(=O)O 1.19
CC1CC/C=C\[C@H]2OC34C=CCN(c5ccc(Cl)cc5)C(=O)[C@H]3N(C(C)CO)C(=O)[C@]4(C)C2C(=O)O1 (stereo not given in full) 0.889
C=CC[C@]1(C(=O)N2CCCCC2)N=C(c2ccc(OCCCO)cc2)O[C@H]1c1ccccc1CN=[N+]=[N-] -3.31
COc1ccc([Si](C)(C)[C@H]2[C@H](CC(=O)N3CCC[C@H]3CO)O[C@@]3(C(=O)N(Cc4ccc(N5CCOC5=O)cc4)c4ccccc43)[C@@H]2C)cc1 1.94
Cc1cc(C)c(C(O)C2C=CC3C(=O)N(c4ccccc4)C(=O)C3N2Nc2ccccc2F)c(C)c1 (stereo not given) -0.611
CC[C@@H]1O[Si](C(C)C)(C(C)C)c2c1cc(-c1cc(C)c(OC)c(C)c1)nc2-c1ccc(Oc2ccccc2)cc1 -1.36
O[C@@H](Cc1ccccc1)[C@@H](/C=C/C1CC1)N(CC#Cc1ccccc1)Cc1ccccc1Br -0.612
COC(=O)C/C=C/C[C@]1(O)C(=O)N(C)c2ccccc21 -0.563
C=CC[C@@]1(C(=O)NCCCOC)N=C(c2ccc(OCCCO)cc2)O[C@@H]1c1ccccc1N=[N+]=[N-] -3.32
COC(=O)[C@@H]1N=C(c2ccc(OCCCO)cc2)O[C@@H]1C -1.93
CCCC=C(CCC)[C@@H](NC(=O)c1cccs1)c1ccc(C(=O)OC)cc1 0.0754
COc1cc(NN2C(C(O)c3cc(OC)c(OC)c(OC)c3)C=CC3C(=O)N(C)C(=O)C32)cc(OC)c1OC (stereo not given) -1.81
COc1cc(OC)c(C(O)C2C=CC3C(=O)N(Cc4ccccc4)C(=O)C3N2n2cnnc2)cc1Br (stereo not given) -3.2
C=CCC(OC(C)=O)[C@@H]1[C@@H](N(Cc2cc3ccccc3o2)C(=O)Cc2ccc(F)cc2)c2cc(OCCCO)ccc2N1C(=O)Cc1ccc2ccccc2c1 (stereo not given in full) 0.682
COc1ccc(CCNC(=O)[C@@H]2c3ccccc3C(=O)N(C3CCCCC3)[C@H]2c2ccc(CO)cc2)cc1 -0.415
C[N+](C)(C)CCCC[C@@H]1NC(=O)[C@@H]2C[C@H](C(=O)NCCCCCCN)[C@H](c3cccc(OCCO)c3)N2C1=O 0.827
O=C1C2C=CC(C(O)C3CC=CCC3)N(Nc3ccccc3)C2C(=O)N1c1ccccc1 (stereo not given) -3.1
O=C1C2C=CC(C(O)c3ccco3)N(Nc3ccccc3F)C2C(=O)N1c1ccccc1 (stereo not given) -0.73
COC(=O)c1c(CC[C@@H](CO)NC(=O)N2CCC[C@H]2Cn2cc(C3(O)CCCCC3)nn2)oc(C(C)=O)c1C(=O)OC -0.645
C=C(/C(=C/C[C@H](OC(=O)c1ccncc1)c1ccc(CO)o1)c1cnc2ccccc2c1)C(C)C 1.42
COCC(=C=CC[C@H](O)c1ccccc1OCCO)C[C@H](O)c1ccccn1 0.251
CC(C)c1ccc(NN2C(C(O)c3ccc(F)cc3)C=CC3C(=O)N(c4ccccc4)C(=O)C32)cc1 (stereo not given) -1.15
CO[C@H]1O[C@H](CO)[C@@H](OC(=O)Nc2ccc3c(c2)OCO3)[C@H](OC(=O)Nc2ccc3c(c2)OCO3)[C@@H]1OC(=O)Nc1ccc2c(c1)OCO2 -1.32
CCCNC(=O)[C@@H]1c2ccccc2C(=O)N(Cc2ccc(OC(F)(F)F)cc2)[C@H]1c1ccc(CO)cc1 -0.62
CCOC(=O)C[C@H]1[C@H](OC(=O)c2cc3ccccc3oc2=O)[C@@H](NC(=O)c2ccccc2)c2cc(OCCCO)ccc2N1C(=O)c1ccccc1 -0.423
CCCNC(=O)[C@@]1(C)c2ccccc2C(=O)N(c2ccc(C)cn2)[C@H]1c1ccc(CO)cc1 -1.23
CC(C)C(O)C1C=CC2C(=O)N(c3ccccc3)C(=O)C2N1Nc1ccccc1 (stereo not given) -3.32
CCCCC(CC)C(O)C1C=CC2C(=O)N(c3ccccc3)C(=O)C2N1Nc1ccc(C#N)cc1 (stereo not given) 0.414
COc1ccc(CCNC(=O)[C@@]2(Cc3ccccc3I)c3ccccc3C(=O)N(C3CCCCC3)[C@H]2c2ccc(CO)cc2)cc1 0.189
[N-]=[N+]=Nc1ccccc1C[C@@]1(C(N)=O)N=C(c2ccc(OCCCO)cc2)O[C@@H]1c1ccccc1N=[N+]=[N-] -0.0581
C=CCN1C(=O)[C@]2(CCS(=O)(=O)c3ccccc3)N=C(c3ccc(OCCCO)cc3)O[C@@H]2c2ccccc21 -0.428
NC(=O)NCC#Cc1ccc2c(c1)[C@]1(C(=O)N2)[C@H](c2ccccc2OCCO)N2[C@H](c3ccccc3)[C@H](c3ccccc3)OC(=O)[C@H]2[C@@H]1C(=O)O 2.78
NCCCCCNC(=O)[C@H]1C[C@H]2C(=O)N3CCC[C@H]3C(=O)N2[C@H]1c1cccc(OCCO)c1 2.6
COc1ccc([Si](C)(C)[C@@H]2[C@@H](CCO)O[C@]3(C(=O)N(Cc4cccc(NC(=O)[C@H](C)O)c4)c4ccccc43)[C@H]2C)cc1 -0.881
CCCCN1CC=CC23O[C@@H]4/C=C\CCCOC(=O)C4[C@H]2C(=O)N(CCO)[C@@H]3C1=O (stereo not given in full) 1.28
